Source: PubChem BioAssay AID602296 (Broad Institute, 2012)
About 190 (9.5%) of roughly 2,000 compounds were called active. Inconclusive results (about 14%) are left out.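 How the source made its calls: active means fitted activation curve crossing 40% at a concentration no higher than the sample's top valid tested dose; inconclusive means flat fitted curve at 30% to 70% activation, or poor curve fit; inactive means signal decrease, flat curve within 30%, or the rest.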 The list is a sample of the results.

Assay: sustained heat shock response element induction – cell-based, mouse, luciferase, cherry-pick, dose, confirmation (AID 602296);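 further: test compounds applied by themselves with no MG132 co-treatment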
Settings: NIH3T3-HGL HSF-1 response element luciferase, 48 h; series mostly up to 26 µM

outcome, inactive:
O=C(NC1CCCN(Cc2ccccc2F)C1)c1cccs1 (stereo not drawn)
O=C(O)c1cc([N+](=O)[O-])c(NCCC2=CCCCC2)c([N+](=O)[O-])c1
O=C(Nc1cccc(Cl)c1)C1CCCN(S(=O)(=O)c2ccc(F)cc2)C1 (stereo not drawn)
COC(=O)Nc1ccc(S(=O)(=O)Nc2cccc3ccccc23)cc1
O=C(CCn1c(=O)oc2ccccc21)Nc1ccccc1
CC1(C)Cc2nc(NCCN3CCOCC3)c(C#N)cc2CO1
CC(=O)C1=C(O)C(=O)N(c2nccs2)C1c1ccccc1 (stereo not drawn)
Cc1[nH]nc(-c2ccc(O)c(C)c2O)c1-c1cnn(-c2ccccc2)c1
CCOC(=O)C1=C(C)Nc2ncnn2C1c1ccc2c(c1)OCO2 (stereo not drawn)
COCCCNC(=O)c1c[nH]c2ccc(S(=O)(=O)N3CCc4ccccc43)cc2c1=O
NS(=O)(=O)c1ccc(CCNC(=O)c2ccc([N+](=O)[O-])s2)cc1
CC(=O)Cc1cc(O)c2ccccc2c1OC(=O)c1ccccc1
O=C1CC(NNc2ccccc2)C(=O)N1c1ccccc1 (stereo not drawn)
Cc1cc(NC(=O)c2cc(C)on2)n(-c2ccccc2)n1
CCOC(=O)c1c(NC(=O)c2nn(CC)cc2Br)c(C#N)nn1-c1ccccc1
Cc1oc2ccc(NS(=O)(=O)c3ccc(C(C)(C)C)cc3)cc2c1C(=O)Nc1ccccc1
CCCc1[nH]nc2c1C(c1cc(OC)ccc1F)C(C#N)=C(N)O2 (stereo not drawn)
O=C(CN1C(=O)NC(Cc2c[nH]c3ccccc23)C1=O)Nc1cccc(S(=O)(=O)N2CCOCC2)c1 (stereo not drawn)
CCOC(=O)C(C)(C)N(Cc1ccc(C)cc1)S(=O)(=O)c1ccc(Cl)c([N+](=O)[O-])c1
Oc1ccc(-c2cnc(-c3ccc(O)cc3)nc2)cc1
Cc1cccc2cc(CN(Cc3ccco3)C(c3nnnn3CCc3ccccc3)C(C)C)c(=O)[nH]c12 (stereo not drawn)
COCCNC(=O)c1cccc(OC2CCN(Cc3ccc(Cl)c(F)c3)CC2)c1
CCCCOCCCN1CC(=O)N2[C@@H](Cc3c([nH]c4ccccc34)C2(C)C)C1=O
Cc1ccc(-c2cc(C(F)(F)F)c(C#N)c(SCC(=O)O)n2)cc1
CCOC(=O)C1=C(c2ccccc2)NC(=O)NC1c1cc(Br)c(O)c(OC)c1 (stereo not drawn)
CCCn1nc([N+](=O)[O-])c(C(C#N)c2nc3ccccc3o2)c(Cl)c1=O (stereo not drawn)
O=C(COC(=O)c1ccc(S(=O)(=O)NCc2ccco2)cc1)Nc1ccccc1OC(F)F
Cc1cc(C)nc(Sc2nc(Cl)nc(N(c3ccccc3)c3ccccc3)n2)n1
COc1cc(-c2nc(-c3ccc4c(c3)-c3ccccc3S4(=O)=O)c(-c3ccccc3)[nH]2)cc(OC)c1O
CCC(=O)Nc1c(S(=O)(=O)c2ccccc2)c2nc3ccccc3nc2n1C(C)c1ccccc1 (stereo not drawn)
CCOc1cc(/C=C2/C(=O)ON=C2C)ccc1OCc1ccc(F)cc1
O=C(CSc1ncn[nH]1)c1cccc([N+](=O)[O-])c1
COc1cc(-c2nnc3sc(Cc4ccc(Cl)cc4)nn23)cc(OC)c1OC
O=C(CN(C(=O)c1csnn1)c1ccc(F)c(Cl)c1)NCc1ccc(F)cc1
CC(C)(C)Cc1nc2ccccc2n1CCc1ccccc1
COC(=O)c1ccc(CSc2nc3ccccc3c(=O)n2CC(C)C)o1
CC(c1ccc(F)cc1)n1c(Cn2ncc3ccccc3c2=O)n[nH]c1=S (stereo not drawn)
OC(CNCc1ccco1)Cn1c2ccc(Br)cc2c2cc(Br)ccc21 (stereo not drawn)
COc1ccccc1N1CCN(C(=O)c2ccc3c(=O)n(Cc4ccco4)c(=S)[nH]c3c2)CC1
CCCCNC(=S)N(Cc1ccco1)Cc1cc2cc3c(cc2[nH]c1=O)OCCO3
O=C1N/C(=C\c2ccc(O)cc2)C(O)=C1C=NCc1ccccc1
Cc1cccc(C(C#N)c2ccc(Cl)nn2)c1 (stereo not drawn)
COc1ccc2[nH]c(C)c(CCNc3ccc(C(F)(F)F)cc3[N+](=O)[O-])c2c1
O=S(=O)(c1ccccc1)c1ncc(C(F)(F)F)cc1Cl
O=C(CCCn1c(=S)[nH]c2ccc(Br)cc2c1=O)NCC1CCCO1 (stereo not drawn)
COc1ccc(C(=O)N(C)CC(O)c2ccccc2)cc1OC1CCN(C(C)=O)CC1 (stereo not drawn)
O=C1c2ccccc2-c2onc3ccc(N4CCCC4)c1c23
COC(=O)Cc1ccc(NC(=O)c2ccc(C)c(C)c2)cc1
CCOC(=O)c1c(S(=O)(=O)NCC2CCN(CCc3cccs3)CC2)c(C)n(C)c1C
Cc1nn(C)c(Oc2ccccc2)c1CCNS(=O)(=O)c1ccc(Cl)cc1
CN1C(=O)C2(c3ccccc31)N(C)CC(c1ccccn1)C21SC(=S)N(Cc2ccco2)C1=O (stereo not drawn)
COC(=O)C1=C(C)NC(=S)NC1c1ccc(-c2cccc(Cl)c2)o1 (stereo not drawn)
Cc1ccc(C(c2c(C)nn(-c3ccccc3)c2N)c2c(C)nn(-c3ccccc3)c2N)cc1
COc1cc(CNC2CCCC2)cc(OC)c1
CCn1c(SCC(=O)N2CCOCC2)nc2oc3c(Cl)cc(Cl)cc3c(=O)c2c1=O
CC(=O)c1ccc(NC(=O)CCCN2C(=O)/C(=C/C(C)=C/c3ccccc3)SC2=S)cc1
Cc1noc(C)c1COC(=O)c1ccccc1Oc1ccccc1
CCc1nnc(NC(=O)C(NC(=O)c2ccccc2Cl)C(C)C)s1 (stereo not drawn)
COC(=O)c1sccc1NC(=O)Nc1cccc(F)c1
Cc1cc(SCC(=O)N/N=C/c2ccc(O)c(O)c2)c(C)cc1Br
Cn1c(SCc2cccc(C(F)(F)F)c2)nnc1-c1ccco1
Clc1ccc(CSc2nnc(-c3sccc3-n3cccc3)o2)cc1
Fc1ccc(Sc2ccccc2CNC2=NCCN2)cc1
O=S(=O)(c1ccc(Cl)c(NC(=S)N/N=C/c2ccc(O)cc2)c1)N1CCOCC1
O=c1c(Cl)cc(Cl)nn1-c1ccccc1
CCc1cc2c(SCC#N)ncnc2s1
CCOC(=O)CC(NC(=O)C1c2ccccc2Oc2ccccc21)c1ccccc1Cl (stereo not drawn)
COc1cccc(-c2c(C#N)c(N)nc3c2c(C)nn3-c2ccccc2)c1O
O=C(COC(=O)/C=C/c1cccc([N+](=O)[O-])c1)NCc1ccco1
CN(C)c1ccc(C(CNC(=O)c2ccccc2)c2c[nH]c3ccccc23)cc1 (stereo not drawn)
CCOC(=O)CC1C(=O)NCCN1S(=O)(=O)c1cc(Cl)c(Cl)cc1Cl (stereo not drawn)
O=C(CCC1CCCC1)N=C1SC2CS(=O)(=O)CC2N1c1ccccc1F (stereo not drawn)
S=c1nc(SCc2ccccc2)[nH]c2ccccc12
O=C(Nc1ccc(OCC(F)(F)C(F)F)c(C(F)(F)F)c1)c1ccccc1O
CC(C)N(Cc1ccccc1)C(=O)COC(=O)/C=C/c1cnc2ccccc2n1
CCN(CCCNC(=O)CCCN1C(=O)COc2ccc(C)cc21)c1cccc(C)c1
Cc1ccc(C)c(NC(=O)CS(=O)(=O)c2cn(C)c3ccccc23)c1
Cc1ccc(NC2OC(CO)C(O)C2O)cc1[N+](=O)[O-] (stereo not drawn)
COc1cccc(/C=N/Nc2ccc([N+](=O)[O-])cn2)c1O
CCCC(=O)O/N=C(\c1ccccc1)c1ccncc1
COc1ccc(C)cc1NC(=O)CSc1nnc(COc2ccc(Cl)cc2)n1Cc1ccco1
Cc1nc2ccccc2n1CC(O)COCC1CC=CCC1 (stereo not drawn)
Cc1cccc(-[n+]2c(C)cc(C)c3c(=O)[nH]c(=O)[nH]c32)c1
O=C1CSC(=S)N1/N=C/c1cccc(C(F)(F)F)c1
CN(C)CCCCNCCCNC(=O)/C=N\O
CN(c1cccc(NC(=O)CN(c2cccc(Cl)c2)S(=O)(=O)c2ccc(Cl)cc2)c1)S(C)(=O)=O
CC1CN(C(=O)CS(=O)(=O)Cc2ccccc2)CC(C)O1 (stereo not drawn)
Cc1ccc(C(=O)/C=C/c2cc(Br)cc(Br)c2O)o1
Cc1c(-n2cc(C(=O)c3ccccc3O)cc(C#N)c2=O)c(=O)n(-c2ccccc2)n1C
O=C(/C=C/c1ccc(Cl)cc1Cl)N(Cc1ccccc1)C1CCS(=O)(=O)C1 (stereo not drawn)
OCC1(Cc2cccc(C(F)(F)F)c2)CCN(Cc2cc3ccccc3o2)CC1
Cc1ccc(S(=O)(=O)c2c(N)n(-c3ccccc3)c3nc4ccccc4nc23)cc1
CN(CC(=O)Nc1ccccc1Cl)CC(=O)Nc1c(F)cccc1F
